Hits are enriched below; roughly 3.9% of the tested compounds scored in any of these assays.
SARS 3CLpro inh = SARS-CoV 3CLpro protease inhibition | recombinant SARS-CoV 3CLpro, quenched FRET peptide cleavage | inhibition, % at 6 µM | 290,000 tested, 0.14% active | AID 1706; in the data active = inhibition above about 12%
CCHF vOTU inh = blocks the CCHF virus ovarian tumor domain protease. CCHFV vOTU protease, Pep-AMC fluorescence. inhibition, % at 11.5 µM. 370,000 tested, 0.55% active; in the data active = inhibition above about 30%; also: 0% = vehicle wells with enzyme and 100% = no enzyme wells
BoNT-F LC inh = blocks Botulinum neurotoxin F light chain protease; Multiplex microsphere protease cleavage assay, flow cytometry; AID 588497; inhibition, % at 10 µM; 360,000 tested, 0.22% active; in the data active = inhibition above about 35%, passing the limit was not always enough; inconclusive = no clear call, values can overlap the other calls; also: plate controls were buffer without enzyme for full effect and enzyme alone for no effect
BoNT-A LC inh2 = blocks Botulinum neurotoxin A light chain protease; multiplex microsphere protease substrate cleavage, flow cytometry; inhibition, % at 10 µM; 360,000 tested, 0.17% active; AID 588499; also: plate controls were buffer without enzyme for full effect and enzyme alone for no effect
Bead autofluor = flagged as autofluorescent in microsphere protease counterscreen. fluorescence intensity (concentration not given with the values). compound autofluorescence counterscreen, microsphere flow cytometry; active compounds read high. 360,000 tested, 3.1% active; in the data active = fluorescence intensity above about 16000; inconclusive = no clear call, values can overlap the other calls
Anthrax LF inh2 = anthrax lethal factor protease inhibition; P15917; multiplex microsphere protease cleavage assay, LF; inhibition, % at 10 µM; 360,000 tested, 0.12% active; AID 588501; also: plate controls were buffer without enzyme for full effect and enzyme alone for no effect
* = called active by the depositor; ! = not confirmed by another sample. Rule as the data show it, unless noted: active = inhibition above about 30%; inconclusive = no clear call, values can overlap the other calls; inactive = below that.

How did O=S(=O)(c1cccc(Cl)c1)N1CCCC1 do in these assays?
SARS 3CLpro inh: -7; BoNT-F LC inh: -2; BoNT-A LC inh2: -1; Bead autofluor: 24145*; Anthrax LF inh2: -1

What do the screens show for `CS(=O)(=O)N1CCN(c2ccc([N+](=O)[O-])c(NCCN3CCOCC3)c2)CC1`?
SARS 3CLpro inh: 3; CCHF vOTU inh: 11; BoNT-F LC inh: -13; BoNT-A LC inh2: -5; Bead autofluor: 18351*; Anthrax LF inh2: -13

What do the screens show for `O=C(CSc1nc(C2CC2)nc2ccccc12)N1c2ccccc2Sc2ccccc21`?
SARS 3CLpro inh: 1; CCHF vOTU inh: 11; BoNT-F LC inh: 1; BoNT-A LC inh2: 2; Bead autofluor: 22153*; Anthrax LF inh2: -1

How did COc1ccc(CNC(=O)C2(CC3CC(c4ccccc4)=NO3)CCNCC2)cc1 (centres undefined) do in these assays?
CCHF vOTU inh: -2; BoNT-F LC inh: 2; BoNT-A LC inh2: 0; Bead autofluor: 3697; Anthrax LF inh2: -4

Results for COC(=O)c1cccc(NC(=O)CCc2c(C)noc2C)c1 ?
CCHF vOTU inh: 9; BoNT-F LC inh: -8; BoNT-A LC inh2: 0; Bead autofluor: 4035; Anthrax LF inh2: 0

What do the screens show for `CCC(C)Sc1ccc(-c2nc3cc(C)ccn3c2NC2CCCCC2)cc1` (centres undefined)?
CCHF vOTU inh: 27; BoNT-F LC inh: 18; BoNT-A LC inh2: -5; Bead autofluor: 20914*!; Anthrax LF inh2: -8

What do the screens show for `COc1ccccc1NC(=O)CCCN1C(=O)C2CC=CCC2C1=O` (centres undefined)?
SARS 3CLpro inh: -2; CCHF vOTU inh: 15; BoNT-F LC inh: 0; BoNT-A LC inh2: 2; Bead autofluor: 5220; Anthrax LF inh2: 1

Results for CCOC(=O)N1CCN(C(=O)C2CC(c3ccccc3OC)=NO2)CC1 (centres undefined) ?
SARS 3CLpro inh: -2; CCHF vOTU inh: -4; BoNT-F LC inh: 9; BoNT-A LC inh2: 8; Bead autofluor: 20183*; Anthrax LF inh2: -14

What do the screens show for `CC(=O)c1sc2nc(C)cc(C)c2c1N`?
SARS 3CLpro inh: -1; CCHF vOTU inh: -19; BoNT-F LC inh: 1; BoNT-A LC inh2: 0; Bead autofluor: 21807*; Anthrax LF inh2: -3

What do the screens show for `CCc1cccc(NC(=O)Cn2cccc2)c1`?
SARS 3CLpro inh: -3; CCHF vOTU inh: -4; BoNT-F LC inh: -2; BoNT-A LC inh2: -1; Bead autofluor: 23986*; Anthrax LF inh2: -4

Results for Cc1ccc2c(c1)CCCN2CC(=O)Nc1cccc(S(=O)(=O)N2CCCC2)c1 ?
CCHF vOTU inh: -1; BoNT-F LC inh: inconclusive; BoNT-A LC inh2: inconclusive; Bead autofluor: 6377; Anthrax LF inh2: inconclusive

What do the screens show for `COc1ccc(C2C(C(=O)OCC3CCCO3)=C(C)NC3=C2C(=O)CC(c2ccco2)C3)cc1O` (centres undefined)?
SARS 3CLpro inh: 0; CCHF vOTU inh: -6; BoNT-F LC inh: -1; BoNT-A LC inh2: 0; Bead autofluor: 23267*; Anthrax LF inh2: -2

Results for CCOC(=O)C1=C(CSCC(=O)OC)NC(=O)NC1c1cc(C)ccc1C (centres undefined) ?
SARS 3CLpro inh: 0; CCHF vOTU inh: 4; BoNT-F LC inh: 2; BoNT-A LC inh2: 2; Bead autofluor: 22020*; Anthrax LF inh2: -9

How did COc1nn(CC(=O)N2N=C(C(F)F)CC2(O)C(F)F)cc1[N+](=O)[O-] (centres undefined) do in these assays?
SARS 3CLpro inh: -1; CCHF vOTU inh: -2; BoNT-F LC inh: -4; BoNT-A LC inh2: -3; Bead autofluor: 23495*; Anthrax LF inh2: -3

Results for CSCc1ccc(C(=O)OCC(=O)NC2CCCC2)o1 ?
CCHF vOTU inh: -7; BoNT-F LC inh: -8; BoNT-A LC inh2: 0; Bead autofluor: 3014; Anthrax LF inh2: -4

How did O=C(Nc1ccc(N2CCN(Cc3ccccc3)CC2)cc1)c1ncn[nH]1 do in these assays?
SARS 3CLpro inh: -2; CCHF vOTU inh: 12; BoNT-F LC inh: -13; BoNT-A LC inh2: 0; Bead autofluor: 23010*; Anthrax LF inh2: -5

What do the screens show for `CC(C)c1nnc(SCc2ccc(CSc3nnc(C(C)C)n3N)cc2)n1N`?
SARS 3CLpro inh: -5; CCHF vOTU inh: -1; BoNT-F LC inh: 9; BoNT-A LC inh2: 0; Bead autofluor: 4475; Anthrax LF inh2: -1

Results for Cc1ccc2nc(SCC(=O)Nc3nnc(SCC(N)=O)s3)[nH]c2c1 ?
SARS 3CLpro inh: -1; CCHF vOTU inh: -1; BoNT-F LC inh: -1; BoNT-A LC inh2: 0; Bead autofluor: 20623*; Anthrax LF inh2: -2

What do the screens show for `CC1CCC(C(C)C)C(OC(=O)COC(=O)c2ccc(N)cc2)C1` (centres undefined)?
SARS 3CLpro inh: 4; CCHF vOTU inh: -4; BoNT-F LC inh: 2; BoNT-A LC inh2: 0; Bead autofluor: 2721; Anthrax LF inh2: -1

Results for O=C(CSc1nnnn1-c1ccccc1)Nc1ccc(N2CCOCC2)c(Cl)c1 ?
SARS 3CLpro inh: -2; CCHF vOTU inh: -36; BoNT-F LC inh: -2; BoNT-A LC inh2: 0; Bead autofluor: 10247; Anthrax LF inh2: -2

How did Nn1c(SCC(=O)Nc2ccccc2-c2ccccc2)nnc1-c1cc(-c2ccc(Cl)cc2)n[nH]1 do in these assays?
CCHF vOTU inh: 0

Results for COc1nc(N(C)S(=O)(=O)c2ccc(C)cc2)nc(C)c1Br ?
SARS 3CLpro inh: 5; CCHF vOTU inh: -9

Results for CCCC(=O)n1nc(-c2cccnc2)nc1N ?
SARS 3CLpro inh: -1; CCHF vOTU inh: 3; BoNT-F LC inh: -5; BoNT-A LC inh2: inconclusive; Bead autofluor: 23837*; Anthrax LF inh2: -2

Results for COC(=O)c1ccc(/C=C/C(=O)c2ccc(OC)cc2)cc1 ?
SARS 3CLpro inh: 3; CCHF vOTU inh: -15; BoNT-F LC inh: 1; BoNT-A LC inh2: 0; Bead autofluor: 22281*; Anthrax LF inh2: 0

How did Cn1sc(NC(=O)c2ccccc2Cl)nc1=O do in these assays?
SARS 3CLpro inh: -6; CCHF vOTU inh: -3; BoNT-F LC inh: -5; BoNT-A LC inh2: -4; Bead autofluor: 24069*; Anthrax LF inh2: -10

How did CCn1cc(C(=O)OCC(=O)Nc2cccc(S(=O)(=O)N3CCOCC3)c2)c(=O)c2ccc(C)nc21 do in these assays?
SARS 3CLpro inh: 0; CCHF vOTU inh: -9; BoNT-F LC inh: -1; BoNT-A LC inh2: inconclusive; Bead autofluor: 16363*; Anthrax LF inh2: 0

Results for c1ccc(OCCCCn2cnc3ccccc32)cc1 ?
SARS 3CLpro inh: 1; CCHF vOTU inh: 13; BoNT-F LC inh: -3; BoNT-A LC inh2: 0; Bead autofluor: 2853; Anthrax LF inh2: -10

What do the screens show for `CCOCCCN(C(=O)Nc1ccc(CC)cc1)C1CCN(C(C)=O)CC1`?
SARS 3CLpro inh: -3; CCHF vOTU inh: -8; BoNT-F LC inh: 4; BoNT-A LC inh2: 1; Bead autofluor: 8055; Anthrax LF inh2: 2

How did O=S(=O)(Nc1ccc2c(c1)nc1n2CCN(Cc2ccccc2)C1)c1ccccc1 do in these assays?
SARS 3CLpro inh: -1; CCHF vOTU inh: -4; BoNT-F LC inh: -15; BoNT-A LC inh2: 3; Bead autofluor: 7297; Anthrax LF inh2: -12
